The record followed here is the supplement of paper PMC11219838.

For the experiment, the system named is Meloidogyne hapla J2. The experiment is described as follows: proportion of mobile M. hapla J2 relative to DMSO control (fraction of DMSO control); higher = more viable, less nematicidal, active = 0.7 or less. The settings on record: 60 µM; 5 days; temperature: 20 °C. A digest of the protocol:
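Sealed 96-well plates, each well holding around 25 M. hapla J2 in distilled water with compound pinned to 60 µM final (0.6% v/v DMSO), were shaken at 200 rpm for 5 days at 20 °C. Then 2 µL of 1 M NaOH was added to each well. Microscope-scored mobility was normalised to the mean of DMSO-only wells from the same plate. Eight such wells were on each plate, and the two biological replicates were averaged.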
For `Cc1ccc(C(=O)Nc2ccccc2-c2nc(-c3ccncc3)no2)cc1C`, the “proportion of mobile M. hapla J2” value is 1.06 (inactive).

For `COc1ccc(CCC(=O)Nc2ccc(-c3noc(-c4ccccc4C)n3)cc2)cc1`, the “proportion of mobile M. hapla J2” value is 0.791 (inactive).

As for `Fc1ccc(CSc2nnc(-c3ccccn3)o2)cc1`, the “proportion of mobile M. hapla J2” value is 0.846 (inactive).

Regarding `Clc1ccc(-c2noc(-c3ccncc3)n2)cc1`, the “proportion of mobile M. hapla J2” value is 0.784 (inactive).

As for `Cc1cc(C)cc(OCc2nc(-c3ccccc3Cl)no2)c1`, the “proportion of mobile M. hapla J2” value is 0.978 (inactive).

On to `COc1ccccc1-c1nnc(SCC(=O)OCc2ccccc2)o1`, for which the “proportion of mobile M. hapla J2” value was 0.978 (inactive).

In the case of `Cc1cc(Cl)ccc1OCc1nc(-c2ccc(F)cc2)no1`, the “proportion of mobile M. hapla J2” value was 0.859 (inactive).

Take `CCc1cccc(CC)c1NC(=O)CSc1nnc(-c2ccccc2OC)o1`: the “proportion of mobile M. hapla J2” value was 0.758 (inactive).

On to `O=C(CSc1nnc(-c2ccccc2Cl)o1)Nc1nccs1`, for which the “proportion of mobile M. hapla J2” value is 0.992 (inactive).

For `N#Cc1ccc(OCc2nc(-c3ccc(Br)o3)no2)cc1`, the “proportion of mobile M. hapla J2” value was 1.06 (inactive).

Regarding `COc1ccc(-c2noc(CSc3ccc(C)cc3)n2)cc1`, the “proportion of mobile M. hapla J2” value was 1.03 (inactive).

As to `CCOC(=O)c1c(NC(=O)CSc2nnc(-c3ccc(Cl)cc3)o2)sc(C)c1C`, the “proportion of mobile M. hapla J2” value is 1.09 (inactive).

Regarding `Ic1ccc(-c2nc(-c3cccnc3)no2)cc1`, the “proportion of mobile M. hapla J2” value was 1.02 (inactive).

Turning to `CCOc1ccccc1-c1nnc(SCC(=O)c2ccccc2)o1`, the “proportion of mobile M. hapla J2” value was 1.01 (inactive).

For the compound `Cc1cc(C)c(NC(=O)CSc2nnc(-c3ccc(Br)cc3)o2)c(C)c1`, the “proportion of mobile M. hapla J2” value is 1 (inactive).

Turning to `COc1ccc(CC(=O)Nc2ccc(-c3noc(COc4cccc(C)c4C)n3)cc2)cc1`, the “proportion of mobile M. hapla J2” value is 0.88 (inactive).

As for `Cc1cc(OCc2nc(-c3cccnc3)no2)ccc1Cl`, the “proportion of mobile M. hapla J2” value is 0.942 (inactive).
